A selection: hits, their analogues and other compounds. The true share with any hit is near 4%.
EWS-Fli inh: inhibitors of EWS/Fli oncoprotein transcriptional activity; A673 NR0B1-luciferase reporter, viability-normalised; inhibition, % at 12.6 µM; actives 0.67% (n = 350,000);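 active = mean inhibition of at least 50% after viability correction, with every replicate also passing that limit; inconclusive = mean reaches 50% but only one of two replicates passes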;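 also: firefly luciferase signal divided by Alamar Blue viability fluorescence both relative to DMSO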
Wnt bcat act: Wnt/beta-catenin pathway activation | AID 743398 | activation, % at 9.35 µM | actives 1.2% (n = 300,000) | Wnt/beta-catenin reporter cell assay, activator, plate reader; in the data active = activation above about 30%, passing the limit was not always enough; inconclusive = no clear call, values can overlap the other calls;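 also: 0% = neutral control wells and 100% = positive control wells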
MITF TRPM1 inh: inhibitors of MITF-driven TRPM1 promoter in melanoma cells | SK-MEL-5 TRPM1 promoter luciferase, 24 h | inhibition, % at 12.5 µM | actives 0.83% (n = 330,000);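 active = mean inhibition across replicates of 60% or more, whatever share of single replicates reaches that level; inconclusive = some that reach 60%, reason not given; inactive = mean inhibition across replicates below 60%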
PAX8 reporter: lowers PAX8-driven luciferase in RMG-I cells; RMG-I TPO-luciferase reporter, SteadyGlo, 24 h; inhibition, % at 12.6 µM; actives 1.2% (n = 360,000);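 active = mean replicate inhibition at least 60% with every replicate also reaching 60%; inconclusive = only one of the two criteria is met; inactive = mean below 60% and not all replicates reaching 60%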;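 also: luciferase light reporting Pax8 driven TPO promoter activity; plate controls were median of neutral control wells for no effect and mitoxantrone controls for full effect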
esBAF inh: SWI/SNF esBAF complex inhibition | mouse ES cells, Bmi1-luciferase knock-in reporter, 24 h; 100% = twice the neutral-well signal | reporter increase, % at 12.5 µM | actives 2% (n = 350,000) | AID 602393; in the data active = activation above about 40%; inconclusive = no clear call, values can overlap the other calls;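 also: 0% = median of the plate's neutral control wells and 100% = double that signal; a rise in the Bmi1 reporter signal indicates esBAF inhibition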
MITF TRPM1 HTS: activators of MITF-driven TRPM1 promoter activity in SK-MEL-5 cells; SK-MEL-5 TRPM1-promoter luciferase, 24 h; % of positive control, neutral wells = 0; activation, % at 12.5 µM; actives 0.75% (n = 300,000); AID 588334;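 active = mean activation of at least 80% with every replicate also reaching 80%; inconclusive = mean reaches 80% but some replicate falls short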;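 also: 0% = neutral control wells and 100% = parthenolide positive control wells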
Ring1 derepress: esBAF inhibition confirmed by Ring1 de-repression | fold change at 33 µM | AID 743176 | shares compounds with esBAF inh | mouse ESC E14, Ring1 mRNA RT-qPCR fold change | 550 tested, under 10 active;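 active = Ring1 gene expression raised more than 2-fold over untreated cells in both replicates at either tested dose; inconclusive = only one replicate above 2-fold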;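 also: Ring1 transcript normalised to actin housekeeping signal by TaqMan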
Fgf4 repress: represses Fgf4 in mouse ESCs, confirming esBAF inhibition. shares compounds with esBAF inh. mouse ESC E14, Fgf4 mRNA qPCR fold change; active compounds read low. Fgf4 expression fold change at 33 µM. actives 4% (n = 550). AID 743177;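 active = Fgf4 expression under 0.8 fold of control in both repeat measurements at one or both tested doses; inconclusive = under 0.8 fold in just a single repeat measurement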;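 also: Fgf4 transcript normalised to actin in duplex TaqMan qPCR; cells exposed to compound for 24 h before lysis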
esBAF Bmi1 qPCR: esBAF inhibition confirmed by Bmi1 de-repression; shares compounds with esBAF inh; mouse ESE14 ES cells, Bmi1 mRNA qPCR fold; active compounds read high; fold change at 33 µM; 550 tested, under 10 active; AID 743180;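 active = Bmi1 expression fold change above 6 at either tested concentration, seen in replicate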;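 also: higher fold means more Bmi1 de-repression and stronger esBAF inhibition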
A549 tox SP: kills or reduces viability of A549 cells. A549 cytotoxicity, plate reader. cell viability change % (negative = cytotoxic), % at 25 µM, hits read low. 550 tested, under 10 active. shares compounds with esBAF inh; call rule not given here
HepG2 tox SP: kills or reduces viability of HepG2 cells | activity change, negative = inhibition, % at 25 µM | actives 4% (n = 550) | shares compounds with esBAF inh | HepG2 cytotoxicity, plate reader; active compounds read low; in the data active = activity change below about -50%
HEK293 tox SP: kills or reduces viability of HEK293 cells | shares compounds with esBAF inh | HEK293 cytotoxicity, plate reader | activity change, negative = inhibition, % at 25 µM, hits read low | actives 3% (n = 550); in the data active = activity change below about -38%, passing the limit was not always enough
The depositor's hits bear a star; ? = inconclusive; . = no result given.

SMILES | EWS-Fli inh | Wnt bcat act | MITF TRPM1 inh | PAX8 reporter | esBAF inh | MITF TRPM1 HTS | Ring1 derepress | Fgf4 repress | esBAF Bmi1 qPCR | A549 tox SP | HepG2 tox SP | HEK293 tox SP
COCC(=O)N1C[C@@H]2[C@H](c3ccccc31)[C@H](CO)N2Cc1ccc(OC)cc1 | 10.1 | . | . | 8.4 | -7.3 | . | . | . | . | . | . | .
CCC(=NCCc1c(C)[nH]c2ccccc12)C1=C(O)CC(c2ccccc2)CC1=O (stereo not drawn) | 49.4 | -10.9 | 16.7 | 49.1 | 4.3 | -10.9 | . | . | . | . | . | .
Cc1ccc(NC(=O)NC2CCCCCCC2)cc1C | -71.6 | 19.8 | -52.5 | . | 60.6* | 62.8 | 1.45 | 0.945 | 1.6 | 9.8 | 4.0 | 1.0
COCC1CCN(C(=O)c2cc(COc3ccc(F)cc3F)on2)C1 (stereo not drawn) | -12.0 | 2.5 | -10.7 | -11.2 | 6.5 | 11.3 | . | . | . | . | . | .
C[C@H](CO)N1C[C@H](C)[C@H](CN(C)CC2CC2)Oc2cc(-c3cccc(C#N)c3)ccc2S1(=O)=O | -1.1 | . | . | -4.1 | 0.0 | . | . | . | . | . | . | .
COc1cc(C(=O)Oc2ccccc2/C=N/NC(=O)c2ccc(Cl)cc2Cl)cc(OC)c1OC | . | . | -21.8 | . | 46.9* | 20.7 | 1.05 | 0.997 | 8.35* | -7.9 | 8.9 | -4.8
COc1ccc(-c2ccc(C(C)=O)cc2)cc1[C@H]1[C@H]2C=CC[C@@H](C)[C@@H]2C(=O)N1Cc1ccccc1 | 11.4 | 2.8 | -17.3 | 16.9 | -2.2 | 21.2 | . | . | . | . | . | .
O=C(Cc1c(O)c2ccccc2oc1=O)c1ccc(F)cc1 | -15.4 | 27.9 | . | -100.9 | 69.4* | . | 0.856 | 0.931 | 1.47 | -13.5 | -33.1 | -5.8
COc1ccc(S(=O)(=O)Nc2ccc3c(c2)CC(=O)N([C@@H](C)CO)C[C@@H](C)[C@@H](CN(C)Cc2ccc(C(F)(F)F)cc2)O3)cc1 | 8.6 | . | . | 18.7 | -3.7 | . | . | . | . | . | . | .
COc1ccc(NC(=O)c2cc(-c3cccs3)on2)cc1 | -136.9 | ? | -114.6 | -87.1 | 62.1* | 109.9* | 0.965 | ? | 2.11 | -10.9 | -2.7 | 7.8
COc1cc(OC)cc(-c2cc(NC(C)=O)n[nH]2)c1 | -20.1 | 3.1 | . | -3.9 | 2.1 | . | . | . | . | . | . | .
COc1ccc(NC(=O)N(C)C[C@@H]2OCCCC[C@@H](C)Oc3ccc(NS(=O)(=O)c4ccc(OC)cc4)cc3C(=O)N([C@@H](C)CO)C[C@H]2C)cc1 | -10.9 | . | . | -2.1 | 2.5 | . | . | . | . | . | . | .
CO[C@@H]1CN(C)C(=O)c2ccc(NC(=O)c3ccccc3)cc2OC[C@H](C)N(C(=O)C2CC2)C[C@H]1C | -4.0 | . | . | -15.8 | -1.9 | . | . | . | . | . | . | .
CC(/C=N/N1CCN(c2ccccn2)CC1)=C\c1ccccc1 | -91.4 | 16.2 | -64.0 | 53.4 | . | 64.6 | . | . | . | . | . | .
Nc1ccccc1/C=C/c1ccccc1N | -74.1 | 20.0 | -55.1 | -195.4 | 111.8* | 54.5 | 1.41 | 0.994 | 1.77 | -4.0 | 24.4 | -7.2
CN1c2ccc(C#Cc3cccnc3)cc2[C@H]2[C@H](CCN2C(=O)c2cccnc2)[C@@H]1CO | 2.0 | . | . | -14.4 | 12.9 | . | . | . | . | . | . | .
CSc1cccc(NC(=O)N2CCc3ccc(NC(=O)c4ccccn4)cc3C2)c1 | -77.9 | 21.1 | -72.2 | -119.2 | 60.0* | 71.9 | 0.926 | 1.01 | 1.25 | -24.5 | -17.8 | -16.9
FC(F)Oc1ccccc1/C=N/Nc1nc2ccccc2o1 | -90.2 | 17.3 | -74.2 | -94.1 | 58.9* | . | 1.06 | 0.973 | 1.22 | 1.6 | 34.7 | 18.4
Cc1ccc(C)c(NC(=O)c2cc(-c3cc(C)c(C)cc3O)n[nH]2)c1 | -30.9 | 11.1 | -102.2 | -64.1 | 57.4* | 99.9* | 1.35 | 0.843 | 1.56 | -3.4 | -16.1 | -2.2
COCc1nc(-c2ccc(-c3ccc(OC)cc3)nc2OC)no1 | -52.9 | 20.1 | -17.6 | -99.5 | 35.2 | 23.5 | . | . | . | . | . | .
COc1ccc(CN(C)C[C@@H]2Oc3c(NC(=O)c4cnccn4)cccc3C(=O)N([C@H](C)CO)C[C@H]2C)cc1 | -1.9 | . | . | 0.6 | 0.5 | . | . | . | . | . | . | .
